Screens: PubChem BioAssay, several laboratories
Compounds with a hit are over-represented: about 3.8% of the library has one in this group of screens.
HSF1 inh: HSF1 inhibitors in luciferase reporter cells, primary screen, cell-based, NIH3T3, luminescence | NIH3T3-HGL HSE-luciferase, MG132-induced, luminescence 8 h; stronger effect = lower value | activity change, negative = inhibition, % at 7.5 µM (by protocol) | actives 0.77% (n = 300,000) | AID 2098, 2009;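 active = more than half of replicate wells show activity change below -50%, luminescence cut by over half; inconclusive = some wells, but at most half, below -50%; inactive = no replicate well below -50%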;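 also: luciferase reports HSF-1 transcriptional activity via heat shock element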
pCIP destab: p/CIP-EGFP fusion destabilizers, primary screen, fluorescence, F442A cells; Q05BA5; decrease of EGFP signal, % at 10 µM; 16 h; actives 0.01% (n = 290,000); AID 1984, 2009;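 active = EGFP signal decrease of at least 30% at 10 µM or well 3 SD below plate mean, unless failing retest; inactive = the rest, including hits failing retest or dose response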
NALP1 yeast inh: NALP1 inflammasome inhibitors in reconstituted yeast, colorimetric, S. cerevisiae, triplicate retest. S. cerevisiae NALP1/ASC/caspase-1 growth, X-gal OD620, 72 h. inhibition, % at 10 µM. actives 0.61% (n = 280,000); in the data active = inhibition mostly above about 24%, no sharp cut-off; inactive = mostly below about 32%
HSP90 refold inh: HSP90 inhibitors, primary screen, cell lysate, luminescence | Heat shock protein HSP 90 (rabbit reticulocyte lysate; luciferase refolding) | actives 0.91% (n = 290,000) | AID 1789, 2009 | inhibition, % at 5.6 µM | Rabbit reticulocyte lysate, luciferase refolding luminescence, 3 h;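 active = inhibition above the screen-wide mean plus 3 SD, computed separately per campaign, cut at about 16% in these data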;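 also: inhibitors lower the luminescence because luciferase stays unfolded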
Hsp70 activator: Hsp70 transcriptional activators, primary screen, cell-based, HeLa, Hsp70 promoter luciferase, luminescence, 10 µM; AID 1203, 2008; activation, % at 10 µM; actives 0.04% (n = 200,000); HeLa Hsp70 promoter luciferase reporter; scaled: vehicle 0, proteasome-inhibitor control 100%;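 active = activation above the mean across all tested compounds plus 3 SD, cutoff set per campaign, cut at about 5.5% in these data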
HSF-1 act: HSF-1 activators, primary screen, NIH3T3-HGL cells, MG132 stress, luminescence, single point; NIH3T3-HGL HSF-1 luciferase reporter, 8 h; 100% = twice DMSO control signal; activation, % at 9 µM; AID 504408, 2011; actives 1.7% (n = 300,000);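 active = mean replicate activation of at least 50% with a set share of replicates each reaching 50%; inconclusive = only one of those two conditions met; inactive = mean below 50% and too few replicates reaching it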
HSP90 confirm: HSP90 inhibitors, confirmation, cell lysate, luminescence. shares compounds with HSP90 refold inh. rabbit reticulocyte lysate, luciferase refolding luminescence, 3 h. inhibition, % at 5.9 µM. actives 64% (n = 2,300); in the data active = inhibition above about 18%
luciferase ctr: firefly luciferase inhibitors, HSP90 counter-screen, confirmation, artefact control for HSP90 inhibitor project, biochemical, luminescence, triplicate. shares compounds with HSP90 refold inh. purified native firefly luciferase. inhibition, % at 5.9 µM. actives 48% (n = 2,300). AID 1847, 2009;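 active = inhibition above the mean inhibition of all tested sample wells plus 3 SD, cut at about 10% in these data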
Target sequence (P08659 whole entry, looked up): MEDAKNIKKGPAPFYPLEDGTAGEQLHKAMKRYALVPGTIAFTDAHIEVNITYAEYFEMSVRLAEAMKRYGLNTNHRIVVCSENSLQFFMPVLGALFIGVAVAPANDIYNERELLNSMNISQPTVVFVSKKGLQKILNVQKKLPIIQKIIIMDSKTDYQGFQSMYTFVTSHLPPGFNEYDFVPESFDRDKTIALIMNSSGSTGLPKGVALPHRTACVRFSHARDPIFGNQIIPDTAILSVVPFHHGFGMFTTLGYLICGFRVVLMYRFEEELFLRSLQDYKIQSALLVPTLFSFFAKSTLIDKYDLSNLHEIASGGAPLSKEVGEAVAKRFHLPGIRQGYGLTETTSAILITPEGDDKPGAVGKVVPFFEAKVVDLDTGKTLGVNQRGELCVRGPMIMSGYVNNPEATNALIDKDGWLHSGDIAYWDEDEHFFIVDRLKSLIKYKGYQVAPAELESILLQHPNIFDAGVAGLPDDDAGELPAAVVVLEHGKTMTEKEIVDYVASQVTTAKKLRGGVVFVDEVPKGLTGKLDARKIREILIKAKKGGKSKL
Of the large screens only hits and unclear results are named; the others gave an inactive call (follow-up assays come after a bar, where shown).

NC(=O)C1CCN(c2oc(-c3ccccc3)nc2S(=O)(=O)c2ccc(Br)cc2)CC1	none (no result: Hsp70 activator)
Cc1ccccc1/C=C1\CCCc2ccccc2C1=O	none
Cc1c(-c2nc(-c3ccc(C(C)(C)C)cc3)no2)n(C)oc1=O	HSF1 inh -74.2, HSP90 refold inh 70.2 (no result: NALP1 yeast inh, Hsp70 activator) | HSP90 confirm 91.1 | luciferase ctr inactive
C#CCOCCOCCOCCNc1nc(N2CCN(C(=O)[C@H](Cc3cc4ccccc4[nH]3)n3cc([C@@H](N)CC(C)C)nn3)CC2)nc(N2CCN(C(=O)[C@H](Cc3cc4ccccc4[nH]3)n3cc([C@@H](N)CC(C)C)nn3)CC2)n1	HSP90 refold inh 20.4 | HSP90 confirm 18.2 | luciferase ctr inactive
COc1cc(/C=N/NC(=Nc2ccc(C)cc2)c2nc3ccccc3s2)ccc1O	HSF1 inh -73.1, HSP90 refold inh 57.3 | HSP90 confirm 56.8 | luciferase ctr 49.2
O=C(O)CSC(=S)N1CCCC1	none (no result: Hsp70 activator)
Cc1ccc(Cl)cc1S(=O)(=O)N1CCC(C(=O)NC2CCN(Cc3ccccc3)CC2)CC1	none (no result: Hsp70 activator)
Oc1ccc(/C=N/NC(=S)Nc2cccnc2)cc1O	none
COc1cc(C2Nc3ccccc3C(=O)N2c2ccc3c(c2)OCCO3)ccc1OCC(C)C (configuration not stated)	HSP90 refold inh 45 | HSP90 confirm inactive | luciferase ctr inactive
CCC(C(=O)NCCc1ccc(OC)c(OC)c1)n1nc(C)n2c(cc3occc32)c1=O (configuration not stated)	none (no result: Hsp70 activator)
CN(C)/C=N/NC(=O)c1ccc(Cl)cc1	none
CCOC(=O)c1csc(NC(=O)c2cc3ccccc3o2)n1	HSP90 refold inh 58 (no result: Hsp70 activator) | HSP90 confirm 88 | luciferase ctr inactive
CN(CCO)c1nc(N)c(C#N)c(CC#N)c1C#N	none (no result: Hsp70 activator)
CCOC(=O)c1cnc2c(C)cc(C)cc2c1NCCCN1CCOCC1	none (no result: Hsp70 activator)
CCOc1ccc2nc(NC(=O)c3ccco3)sc2c1	HSP90 refold inh 39 (no result: Hsp70 activator) | HSP90 confirm 51 | luciferase ctr 45
Cc1ccc(Nc2ccc(C(=O)O)cc2N)cc1	HSP90 refold inh 19.9 | HSP90 confirm inactive | luciferase ctr inactive
Nc1ccc(C(=O)C(=O)c2ccccc2)cc1	none (no result: pCIP destab, NALP1 yeast inh, HSP90 refold inh, Hsp70 activator)
O=C(Nc1ccccc1C(F)(F)F)c1cc(-c2ccccc2O)on1	HSP90 refold inh 20.7, HSF-1 act 65.5 | HSP90 confirm inactive | luciferase ctr inactive
COc1ccc(C(NCC(=O)NC(C)c2ccc(Cl)cc2)c2ccccc2)cc1 (configuration not stated)	none (no result: Hsp70 activator)
O=C(Nc1nc2cc3c(cc2s1)OCO3)c1ccco1	HSP90 refold inh 25 (no result: HSF1 inh, NALP1 yeast inh, Hsp70 activator, HSF-1 act) | HSP90 confirm 69 | luciferase ctr 68
O=C(CSc1cn(CCNC(=O)c2ccccc2)c2ccccc12)NCc1ccco1	HSP90 refold inh 28 | HSP90 confirm 25 | luciferase ctr inactive
Cc1cc(/C(N)=N/OC(=O)c2ccccc2Cl)no1	HSP90 refold inh 25 (no result: HSF1 inh, Hsp70 activator, HSF-1 act) | HSP90 confirm 19 | luciferase ctr 49
O=C(Nc1nc2ccccc2[nH]1)c1ccc(Cl)cc1	HSP90 refold inh 46 (no result: Hsp70 activator) | HSP90 confirm 65 | luciferase ctr 58
Cc1cccc(/C(N)=N/OC(=O)c2ccc(Cl)cc2Cl)c1	HSP90 refold inh 21 | HSP90 confirm 37 | luciferase ctr 50
CN(C)S(=O)(=O)c1cccc(NC(=O)C2Cc3ccccc3CN2C(=O)c2ccco2)c1 (configuration not stated)	none (no result: Hsp70 activator)
O=c1cc(-c2ccccc2)[nH][nH]1	HSP90 refold inh 40 | HSP90 confirm inactive | luciferase ctr inactive
COc1ccc(-c2onc3ccc(C(=O)/C=C/N(C)C)cc23)cc1	HSP90 refold inh 31 (no result: Hsp70 activator) | HSP90 confirm inactive | luciferase ctr inactive
CC(=O)Nc1ccc(-n2c(=O)c3ccccc3c3ccccc3c2=O)cc1	HSP90 refold inh 23.8 | HSP90 confirm inactive | luciferase ctr inactive
COC(=O)c1ccccc1NC(=O)NC1CCC(C)CC1 (configuration not stated)	none
COc1cccc(/C=N/Nc2nccnc2Cl)c1O	HSP90 refold inh 55 | HSP90 confirm 72 | luciferase ctr 59
O=C(Nc1cc2nn(-c3ccccc3)nc2cc1Cl)c1ccco1	none
COc1ccc(C(=O)O/N=C(\N)c2ccccc2)c(OC)c1	HSP90 refold inh 51 | HSP90 confirm 37 | luciferase ctr 26
O=c1cc(-c2ccc(Br)cc2)[nH][nH]1	none
Cc1ccccc1-n1c(SC2CCOC2=O)nnc1-c1ccncc1 (configuration not stated)	none
COc1ccccc1C(=O)NC(=S)N1CCCc2ccccc21	HSF1 inh -61, HSP90 refold inh 18 | HSP90 confirm 20 | luciferase ctr 13
O=C(Nc1ccc(N2CCOCC2)cc1)C1CCN(S(=O)(=O)Cc2ccccc2)CC1	HSP90 refold inh 25.3 | HSP90 confirm inactive | luciferase ctr inactive
CC(C)(C)OC(=O)NCc1n[nH]c(=S)n1C1CC1	none (no result: NALP1 yeast inh, Hsp70 activator)
CCc1nnc(NC(=O)c2ccc(OC)cc2OC)s1	HSP90 refold inh 21 | HSP90 confirm 47 | luciferase ctr 43
Cc1nnc(SCc2nnc(-c3ccccc3Br)o2)n1-c1ccccc1	none
O=C(NCc1ccccc1F)C1CCCN1C(=O)Nc1ccc(F)cc1 (configuration not stated)	none (no result: Hsp70 activator)
Cc1cc(NC(=O)c2cccc(COc3ccc(Br)cc3)c2)no1	HSP90 refold inh 21.0 | HSP90 confirm 64.1 | luciferase ctr 52.6
CC(=O)c1c(C)[nH]c(C(=O)OCc2ccccc2F)c1C	none
Cc1nc(NC(=O)c2cc3ccccc3o2)sc1C	HSP90 refold inh 40 (no result: Hsp70 activator) | HSP90 confirm 54 | luciferase ctr 47
CCOc1ccc(NC(=O)Cc2ccccc2)c([N+](=O)[O-])c1	none
Cc1ccn2c(Nc3ccc4c(c3)OCO4)c(-c3ccc(O)cc3)nc2c1	none (no result: Hsp70 activator)
Cc1nnc(N/N=C/c2cc([N+](=O)[O-])c(N3CCC(C)CC3)cc2N2CCC(C)CC2)n1N	HSP90 refold inh 76 | HSP90 confirm inactive | luciferase ctr inactive
O=C(Nc1ccccc1)c1cn2ccccc2n1	HSP90 refold inh 37.3 (no result: Hsp70 activator) | HSP90 confirm 59.4 | luciferase ctr 41.2
Cc1cccc(NC(=O)CCSc2nnc(Cc3ccccc3)o2)c1	none
COc1ccc(CN(C)C(=O)CCN(c2ccccc2)S(=O)(=O)c2ccc(C)cc2)c(OC)c1	none (no result: pCIP destab, NALP1 yeast inh, HSP90 refold inh, Hsp70 activator)
COc1ccc(CN2CCC(=O)N([C@H](CO)Cc3ccccc3)CC2)cc1OC	none (no result: Hsp70 activator)
